From PubChem BioAssay (EPA / NIEHS)
Where “and” joins values, the source holds several entries; their conditions need not be identical. Equal entries are not always repeated. Results filed as inconclusive are left out. Calls of active or inactive are those of the source. Rule for the calls, unless noted: active = hit-call score of the fitted dose curve at least 0.9, where 1 is the maximum; inactive = score below 0.9.

What was measured:
[1] = target: Glucocorticoid receptor (Homo sapiens) (UniProt P04150); experiment: ATG_GR_TRANS: Attagene TRANS-FACTORIAL HepG2 Assay for human Glucocorticoid Receptor (GR) (AID 2282978; active = hit-call score of the fitted dose curve at least 0.9, where 1 is the maximum;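 note: activators score as hits since higher reporter transcript over DMSO is fitted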); conditions: HepG2 Attagene TRANS GR reporter, mRNA transcription
Method in brief: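 HepG2 cells transiently transfected with multiplexed reporter units in which chimeric NR-GAL4 proteins drive GAL4-UAS reporters; 24 h compound exposure. Reporter mRNA measured by RT-PCR, 6-FAM labelling, HpaI digestion and capillary electrophoresis; gain-of-signal fitted versus DMSO.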

[2] = target: Hepatocyte nuclear factor 4-alpha (Homo sapiens) (UniProt P41235); experiment: ATG_HNF4a_TRANS: Attagene TRANS-FACTORIAL HepG2 Assay for human Hepatocyte Nuclear Factor 4 alpha (HNF4a) (AID 2282982; active = hit-call score of the fitted dose curve at least 0.9, where 1 is the maximum); conditions: HepG2 HNF4a transactivation reporter, mRNA readout
Method in brief: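 Activity of an exogenous HNF4a–Gal4 fusion scored as induced GAL4-UAS reporter transcripts after 24 h chemical exposure of transfected human HepG2 cells. Read-out via RT-PCR with 6-FAM labelling and capillary electrophoresis; rise over DMSO baseline.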

[3] = ATG_M_06_TRANS: Attagene TRANS-FACTORIAL HepG2 Assay for M06 Transcription Factor (Internal Marker) (AID 2282983; active = hit-call score of the fitted dose curve at least 0.9, where 1 is the maximum); conditions: HepG2 Attagene TRANS M06 internal marker reporter
Method in brief: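 Multi-reporter-transfected HepG2, 24 h treatment; reporter transcripts quantified via RT-PCR, primer-extension labelling and CE. DMSO-normalized gain-of-signal fit.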

[4] = target: Transcriptional activator Myb (Homo sapiens) (UniProt P10242); experiment: ATG_Myb_CIS: Attagene CIS-FACTORIAL HepG2 Assay for human Myeloblastosis (Myb) Proto-Oncogene Transcription Factor (AID 2282986); conditions: HepG2 Attagene CIS-FACTORIAL Myb reporter transcription; actives raise or lower the signal
Method in brief: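 HepG2 cells were transiently transfected with cis-regulated multiple reporter transcription units reflecting endogenous Myb activity, then exposed to compound for 24 hours. Reporter mRNA was measured by RT-PCR with capillary electrophoresis; bidirectional fitting versus DMSO baseline.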

[5] = target: Nuclear respiratory factor 1 (Homo sapiens) (UniProt Q16656); experiment: ATG_NRF1_CIS: Attagene CIS-FACTORIAL HepG2 Assay for human Nuclear Respiratory Factor 1 (NRF1) Orphan Gene (AID 2282987); conditions: HepG2 NRF1 cis-element reporter, Attagene multiplex; actives raise or lower the signal
Method in brief: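 HepG2 cells transiently transfected with multiple reporter transcription units under cis-regulatory promoter control, so endogenous transcription-factor activity is read. After 24 h compound exposure, reporter mRNA quantified by RT-PCR, fluorescent labelling, HpaI digestion and capillary electrophoresis; bidirectional fitting versus DMSO.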

[6] = ATG_NFI_CIS: Attagene CIS-FACTORIAL HepG2 Assay for human Nuclear Factor I (NFI) (AID 2282989); conditions: HepG2 cis-regulatory reporter, NFI response element transcription; actives raise or lower the signal
Method in brief: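 Reporter transcripts were measured by RT-PCR with fluorescent primer extension and capillary electrophoresis 24 h post-treatment. HepG2 cells carried transiently transfected cis-regulated reporter constructs reporting endogenous factor activity; gain or loss fitted against DMSO baseline.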

[7] = target: Myc proto-oncogene protein (Homo sapiens) (UniProt P01106); experiment: ATG_Myc_CIS: Attagene CIS-FACTORIAL HepG2 Assay for human Myelocytomatosis (Myc) Proto-Oncogene Transcription Factor (AID 2282990); conditions: HepG2, Attagene cis-reporter transcription factor activity; actives raise or lower the signal
Method in brief: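 After 24 h chemical treatment of HepG2 cells carrying multiplexed cis-regulated reporter constructs, reporter transcripts quantified by RT-PCR and capillary electrophoresis of fluorescent fragments. Gain or loss fitted against DMSO baseline.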

[8] = ATG_NF_kB_CIS: Attagene CIS-FACTORIAL HepG2 Assay for human Nuclear Factor Kappa B (NF-kB) (AID 2282991); conditions: HepG2 Attagene cis-factorial NF-kB reporter mRNA; actives raise or lower the signal
Method in brief: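 HepG2 cells transiently transfected with multiplexed cis-element reporter units measuring endogenous transcription factor activity; reporter mRNA read 24 h after dosing by RT-PCR, fluorescent labelling, HpaI digestion and capillary electrophoresis. Bidirectional fit against DMSO baseline.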

[9] = ATG_NRF2_ARE_CIS: Attagene CIS-FACTORIAL HepG2 Assay for human Nuclear Factor Erythroid 2 Related Factor 2 (NFR2) response to Antioxidant Response Elements (ARE) (AID 2282992); conditions: HepG2 Attagene ARE/NRF2 reporter, transcription factor activity; actives raise or lower the signal
Method in brief: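 Endogenous transcription factor activity read out as reporter transcript levels (RT-PCR plus capillary electrophoresis, fluorescence) in transiently transfected HepG2 cells. Measured at 24 h after dosing; gain or loss of signal fitted versus DMSO.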

[10] = ATG_Oct_MLP_CIS: Attagene CIS-FACTORIAL HepG2 Assay for human Octamer-Binding Transcription Factor (Oct) (AID 2282993); conditions: HepG2 Attagene cis-factorial Oct reporter, mRNA; actives raise or lower the signal
Method in brief: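 Readout is reporter transcript level from RT-PCR with fluorescent primer extension and capillary electrophoresis, fitted in both directions against DMSO. Transfected HepG2 reporter units report endogenous factor activity after 24 h dosing.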

[11] = target: Cellular tumor antigen p53 (Homo sapiens) (UniProt P04637); experiment: ATG_p53_CIS: Attagene CIS-FACTORIAL HepG2 Assay for human p53 Transcription Factor (AID 2282994); conditions: HepG2 p53 cis-element reporter, Attagene mRNA; actives raise or lower the signal
Method in brief: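 Endogenous p53 activity read in transiently transfected HepG2 from a cis-element-driven reporter transcript after 24 h exposure. RNA reverse-transcribed, PCR-amplified, fluorescently labelled and sized by capillary electrophoresis; gain or loss fitted against DMSO baseline.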

[12] = ATG_M_32_TRANS: Attagene TRANS-FACTORIAL HepG2 Assay for M32 Transcription Factor (Internal Marker) (AID 2282984; active = hit-call score of the fitted dose curve at least 0.9, where 1 is the maximum;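 note: transcript level of a background control reporter unit measured by RT-PCR and capillary electrophoresis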); conditions: HepG2 Attagene TRANS M32 internal marker reporter
Method in brief: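 Internal background reporter in transfected HepG2: after 24 h chemical exposure, RNA reverse-transcribed, reporter cDNA amplified, fluorescently labelled and HpaI-cut, then sized by capillary electrophoresis. Gain of signal fitted against DMSO control.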

[13] = target: Nuclear receptor subfamily 4 group A member 2 (Homo sapiens) (UniProt P43354); experiment: ATG_NURR1_TRANS: Attagene TRANS-FACTORIAL HepG2 Assay for human Nuclear Receptor Related Protein 1 (NURR1) (AID 2282985; active = hit-call score of the fitted dose curve at least 0.9, where 1 is the maximum); conditions: HepG2 Attagene TRANS reporter, mRNA readout
Method in brief: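 Reporter transcript induction, measured by RT-PCR with fluorescent labelling, HpaI digestion and capillary electrophoresis, after 24 hr dosing of human HepG2 cells transiently expressing an exogenous NR-Gal4 fusion with GAL4-UAS-driven reporters; DMSO as baseline.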

[14] = BSK_3C_TissueFactor: BioMAP Diversity Plus: 3C Assay for Tissue Factor Biomarker Activity (AID 2282997); conditions: BioMAP 3C HUVEC, tissue factor biomarker readout; actives raise or lower the signal
Method in brief: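 In this endothelial system, HUVEC are treated for 24 h and Tissue Factor is assessed by ELISA, normalised to DMSO.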

[15] = BSK_3C_VCAM1: BioMAP Diversity Plus: 3C Assay for Vascular cell adhesion molecule 1 (VCAM1) Biomarker Activity (AID 2282999); conditions: BioMAP 3C HUVEC, VCAM1 ELISA, cytokine-stimulated; actives raise or lower the signal
Method in brief: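 Activity fitted in both directions relative to DMSO, with ELISA measurement of the surface marker on primary HUVEC (3C) at 24 h post-treatment; parallel SRB staining (0.1% SRB, TCA-fixed, 560 nm) flagged overt cytotoxicity.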

[16] = target: Bile acid receptor (Homo sapiens) (UniProt Q96RI1); experiment: ATG_FXR_TRANS: Attagene TRANS-FACTORIAL HepG2 Assay for Farnesoid X Receptor (FXR) (AID 2282979; active = hit-call score of the fitted dose curve at least 0.9, where 1 is the maximum;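 note: hits raise reporter mRNA above DMSO so AC50 marks FXR activation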); conditions: HepG2 Attagene TRANS FXR-GAL4 reporter transcription
Method in brief: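 After 24 h chemical treatment of transfected HepG2 cells, GAL4-UAS reporter transcripts driven by an exogenous FXR-GAL4 fusion were measured by RT-PCR and capillary electrophoresis. Increases over DMSO were fitted.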

[17] = target: Oxysterols receptor LXR-beta (Homo sapiens) (UniProt P55055); experiment: ATG_LXRb_TRANS: Attagene TRANS-FACTORIAL HepG2 Assay for human Liver X Receptor beta (LXRb) (AID 2282981; active = hit-call score of the fitted dose curve at least 0.9, where 1 is the maximum); conditions: HepG2 Attagene TRANS GAL4-LXRb reporter, mRNA
Method in brief: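 After 24 h chemical treatment of transfected HepG2 cells carrying exogenous NR-Gal4 chimeras, reporter mRNA was quantified by fluorescent RT-PCR and capillary electrophoresis; activity taken as increase over DMSO controls.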

[18] = target: Oxysterols receptor LXR-alpha (Homo sapiens) (UniProt Q13133); experiment: ATG_LXRa_TRANS: Attagene TRANS-FACTORIAL HepG2 Assay for human Liver X Receptor alpha (LXRa) (AID 2282980; active = hit-call score of the fitted dose curve at least 0.9, where 1 is the maximum); conditions: HepG2 Attagene TRANS reporter, LXRa transactivation
Method in brief: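 In this multiplexed TRANS system, compounds act on HepG2 cells carrying GAL4-UAS reporter units and a receptor-GAL4 fusion for 24 h. Induced reporter RNA is amplified, fluorescently labelled and sized by capillary electrophoresis, with DMSO as baseline.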

[19] = BSK_3C_uPAR: BioMAP Diversity Plus: 3C Assay for Urokinase-type plasminogen activator receptor (uPAR) Biomarker Activity (AID 2282998); conditions: BioMAP 3C HUVEC, uPAR biomarker ELISA; actives raise or lower the signal
Method in brief: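 Cell-surface uPAR on HUVEC (3C system) read by ELISA at 24 h post-treatment, with DMSO as baseline and fitting in both directions. Parallel cultures stained with SRB to flag overt cytotoxicity.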

Measured: AC50

Sequence of Nuclear receptor subfamily 4 group A member 2 (Homo sapiens) (P43354 whole entry, looked up, the tested form may be a part): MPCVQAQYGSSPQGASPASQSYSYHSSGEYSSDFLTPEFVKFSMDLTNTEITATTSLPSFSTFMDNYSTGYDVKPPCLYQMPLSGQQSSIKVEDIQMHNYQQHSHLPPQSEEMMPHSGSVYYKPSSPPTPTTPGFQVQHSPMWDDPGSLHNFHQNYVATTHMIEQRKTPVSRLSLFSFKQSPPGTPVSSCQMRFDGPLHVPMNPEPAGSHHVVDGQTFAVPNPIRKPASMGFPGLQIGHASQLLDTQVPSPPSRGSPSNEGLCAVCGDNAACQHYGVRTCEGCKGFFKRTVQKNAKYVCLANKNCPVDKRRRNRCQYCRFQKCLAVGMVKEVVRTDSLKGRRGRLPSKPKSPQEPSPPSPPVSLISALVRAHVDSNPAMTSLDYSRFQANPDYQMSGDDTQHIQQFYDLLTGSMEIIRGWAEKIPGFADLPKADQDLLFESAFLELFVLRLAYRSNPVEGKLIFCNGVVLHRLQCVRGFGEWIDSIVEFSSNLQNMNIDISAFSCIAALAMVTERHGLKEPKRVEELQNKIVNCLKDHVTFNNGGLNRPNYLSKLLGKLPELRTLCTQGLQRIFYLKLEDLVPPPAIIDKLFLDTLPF
Sequence of Glucocorticoid receptor (Homo sapiens) (P04150 whole entry, looked up, the tested form may be a part): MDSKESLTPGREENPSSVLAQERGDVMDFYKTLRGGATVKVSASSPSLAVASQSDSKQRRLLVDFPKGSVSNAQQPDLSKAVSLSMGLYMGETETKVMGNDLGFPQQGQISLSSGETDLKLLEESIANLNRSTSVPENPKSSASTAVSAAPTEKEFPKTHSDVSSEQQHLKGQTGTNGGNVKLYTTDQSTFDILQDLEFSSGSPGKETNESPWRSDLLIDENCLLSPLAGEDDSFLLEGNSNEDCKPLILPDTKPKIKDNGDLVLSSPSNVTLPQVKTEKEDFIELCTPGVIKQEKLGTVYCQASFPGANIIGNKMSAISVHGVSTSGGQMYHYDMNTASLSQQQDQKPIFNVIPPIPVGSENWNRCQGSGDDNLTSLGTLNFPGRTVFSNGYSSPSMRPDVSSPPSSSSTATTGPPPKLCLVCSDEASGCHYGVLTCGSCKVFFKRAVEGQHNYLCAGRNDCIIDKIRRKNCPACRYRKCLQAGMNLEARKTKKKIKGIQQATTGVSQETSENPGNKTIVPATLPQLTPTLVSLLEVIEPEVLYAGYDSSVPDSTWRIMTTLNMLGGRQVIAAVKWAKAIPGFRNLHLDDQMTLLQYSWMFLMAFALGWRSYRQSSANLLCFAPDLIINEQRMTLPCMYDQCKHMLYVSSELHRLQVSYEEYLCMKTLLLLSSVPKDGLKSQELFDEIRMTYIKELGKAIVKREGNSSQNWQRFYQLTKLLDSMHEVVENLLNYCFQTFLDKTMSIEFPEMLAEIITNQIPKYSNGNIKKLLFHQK
Sequence of Transcriptional activator Myb (Homo sapiens) (P10242 whole entry, looked up): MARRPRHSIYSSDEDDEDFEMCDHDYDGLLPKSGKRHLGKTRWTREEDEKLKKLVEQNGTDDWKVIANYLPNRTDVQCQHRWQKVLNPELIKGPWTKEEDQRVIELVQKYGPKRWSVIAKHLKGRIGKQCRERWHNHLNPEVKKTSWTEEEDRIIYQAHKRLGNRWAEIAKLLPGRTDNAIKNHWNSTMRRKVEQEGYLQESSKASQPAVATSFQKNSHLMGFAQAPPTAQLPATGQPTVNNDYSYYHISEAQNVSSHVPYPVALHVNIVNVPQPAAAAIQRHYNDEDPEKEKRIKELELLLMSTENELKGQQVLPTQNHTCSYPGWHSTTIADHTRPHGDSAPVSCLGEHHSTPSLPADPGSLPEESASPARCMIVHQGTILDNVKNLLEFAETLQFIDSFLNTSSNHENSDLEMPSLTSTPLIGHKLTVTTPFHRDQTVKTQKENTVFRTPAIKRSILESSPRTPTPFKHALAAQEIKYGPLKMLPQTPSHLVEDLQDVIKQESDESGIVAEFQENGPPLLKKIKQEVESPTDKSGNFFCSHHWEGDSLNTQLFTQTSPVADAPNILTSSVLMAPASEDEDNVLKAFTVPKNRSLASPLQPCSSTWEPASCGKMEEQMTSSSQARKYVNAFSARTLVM
Sequence of Hepatocyte nuclear factor 4-alpha (Homo sapiens) (P41235 whole entry, looked up, the tested form may be a part): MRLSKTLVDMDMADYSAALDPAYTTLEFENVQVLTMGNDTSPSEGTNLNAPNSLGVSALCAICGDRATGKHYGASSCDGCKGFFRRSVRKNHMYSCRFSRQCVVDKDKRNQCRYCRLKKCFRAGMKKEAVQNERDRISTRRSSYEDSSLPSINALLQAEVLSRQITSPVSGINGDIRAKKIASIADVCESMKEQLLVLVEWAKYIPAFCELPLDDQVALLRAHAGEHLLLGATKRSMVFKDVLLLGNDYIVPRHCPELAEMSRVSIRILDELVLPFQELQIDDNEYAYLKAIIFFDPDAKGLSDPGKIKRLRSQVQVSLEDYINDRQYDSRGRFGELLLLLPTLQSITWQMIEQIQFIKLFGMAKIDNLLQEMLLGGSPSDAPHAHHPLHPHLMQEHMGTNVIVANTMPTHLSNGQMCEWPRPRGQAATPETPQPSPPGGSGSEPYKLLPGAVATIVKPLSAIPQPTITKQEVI
Sequence of Oxysterols receptor LXR-beta (Homo sapiens) (P55055 whole entry, looked up, the tested form may be a part): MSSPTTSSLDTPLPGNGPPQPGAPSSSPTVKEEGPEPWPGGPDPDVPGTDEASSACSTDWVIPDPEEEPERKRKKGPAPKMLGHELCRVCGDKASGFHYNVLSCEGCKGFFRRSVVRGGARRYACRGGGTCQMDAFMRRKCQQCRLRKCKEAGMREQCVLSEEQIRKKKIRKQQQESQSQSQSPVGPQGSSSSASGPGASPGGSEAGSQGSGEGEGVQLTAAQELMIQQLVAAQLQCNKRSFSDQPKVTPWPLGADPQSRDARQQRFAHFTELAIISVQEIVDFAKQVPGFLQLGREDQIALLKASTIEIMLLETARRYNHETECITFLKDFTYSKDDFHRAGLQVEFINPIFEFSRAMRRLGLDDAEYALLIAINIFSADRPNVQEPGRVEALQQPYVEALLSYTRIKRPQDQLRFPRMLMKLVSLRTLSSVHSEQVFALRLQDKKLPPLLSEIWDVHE
Sequence of Bile acid receptor (Homo sapiens) (Q96RI1 whole entry, looked up, the tested form may be a part): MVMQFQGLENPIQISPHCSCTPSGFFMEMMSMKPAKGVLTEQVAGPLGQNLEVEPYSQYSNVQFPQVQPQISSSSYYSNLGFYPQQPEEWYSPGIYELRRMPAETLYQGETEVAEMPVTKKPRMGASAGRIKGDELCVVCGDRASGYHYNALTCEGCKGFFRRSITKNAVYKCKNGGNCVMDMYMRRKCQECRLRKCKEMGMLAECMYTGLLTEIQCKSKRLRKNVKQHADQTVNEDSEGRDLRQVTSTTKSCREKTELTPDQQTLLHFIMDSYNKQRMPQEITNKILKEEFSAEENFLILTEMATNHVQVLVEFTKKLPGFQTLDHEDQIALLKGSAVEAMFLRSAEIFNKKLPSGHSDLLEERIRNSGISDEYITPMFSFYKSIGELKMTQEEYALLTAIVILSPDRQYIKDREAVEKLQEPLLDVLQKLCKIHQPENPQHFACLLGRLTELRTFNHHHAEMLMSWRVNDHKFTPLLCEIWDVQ
Sequence of Cellular tumor antigen p53 (Homo sapiens) (P04637 whole entry, looked up): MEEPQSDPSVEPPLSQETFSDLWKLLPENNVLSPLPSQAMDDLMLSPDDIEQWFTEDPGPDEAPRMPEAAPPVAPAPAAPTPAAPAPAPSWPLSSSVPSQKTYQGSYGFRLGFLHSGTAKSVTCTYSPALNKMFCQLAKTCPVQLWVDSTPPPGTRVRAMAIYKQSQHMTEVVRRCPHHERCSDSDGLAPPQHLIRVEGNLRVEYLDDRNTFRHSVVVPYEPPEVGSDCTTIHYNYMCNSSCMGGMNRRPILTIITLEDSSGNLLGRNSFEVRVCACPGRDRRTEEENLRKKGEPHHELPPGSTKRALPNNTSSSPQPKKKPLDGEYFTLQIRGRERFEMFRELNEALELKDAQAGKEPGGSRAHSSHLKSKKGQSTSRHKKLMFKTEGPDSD
Sequence of Nuclear respiratory factor 1 (Homo sapiens) (Q16656 whole entry, looked up): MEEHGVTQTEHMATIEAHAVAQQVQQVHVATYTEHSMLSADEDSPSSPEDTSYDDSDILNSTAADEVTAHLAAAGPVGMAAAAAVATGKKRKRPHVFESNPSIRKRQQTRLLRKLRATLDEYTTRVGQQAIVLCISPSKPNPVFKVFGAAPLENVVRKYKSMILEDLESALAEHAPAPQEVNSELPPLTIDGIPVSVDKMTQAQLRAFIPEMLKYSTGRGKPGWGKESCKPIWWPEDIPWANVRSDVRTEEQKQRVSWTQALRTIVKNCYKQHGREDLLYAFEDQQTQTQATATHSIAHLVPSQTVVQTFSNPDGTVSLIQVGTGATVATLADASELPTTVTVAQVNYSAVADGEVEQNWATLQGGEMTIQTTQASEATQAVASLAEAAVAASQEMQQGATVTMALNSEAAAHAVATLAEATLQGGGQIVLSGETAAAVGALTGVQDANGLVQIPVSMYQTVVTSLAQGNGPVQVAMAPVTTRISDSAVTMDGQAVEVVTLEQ
Sequence of Myc proto-oncogene protein (Homo sapiens) (P01106 whole entry, looked up, the tested form may be a part): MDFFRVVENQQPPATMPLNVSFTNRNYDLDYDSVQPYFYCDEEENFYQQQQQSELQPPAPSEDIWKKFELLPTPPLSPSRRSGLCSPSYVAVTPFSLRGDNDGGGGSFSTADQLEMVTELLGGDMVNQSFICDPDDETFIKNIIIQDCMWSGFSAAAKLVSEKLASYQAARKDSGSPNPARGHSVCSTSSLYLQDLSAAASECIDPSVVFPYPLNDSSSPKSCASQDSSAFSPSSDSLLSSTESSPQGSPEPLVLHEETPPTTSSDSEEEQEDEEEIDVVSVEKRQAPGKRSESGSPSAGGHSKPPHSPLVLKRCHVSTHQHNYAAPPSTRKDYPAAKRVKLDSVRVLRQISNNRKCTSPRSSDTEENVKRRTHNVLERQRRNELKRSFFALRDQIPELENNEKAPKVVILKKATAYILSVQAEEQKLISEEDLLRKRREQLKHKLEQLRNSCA

CC(=O)c1ccccc1N
inactive: [1] | [2] | [3] | [4] | [5] | [6] | [7] | [8] | [9] | [10] | [11]

Brc1nc2ccccc2s1
inactive: [1] | [2] | [3] | [12] | [13] | [4] | [5] | [6] | [7] | [10] | [11] | [14] | [15]
active: [9] 23.6 µM

CC1CCCCC1
inactive: [16] | [17] | [3] | [12] | [4] | [5] | [6] | [7] | [8] | [9] | [10] | [11]

O=C(O)C(F)(F)OC(F)(F)C(F)(F)OC(F)(F)C(F)(F)OC(F)(F)F
active: [9] 37.8 µM
inactive: [16] | [18] | [3] | [12] | [13] | [4] | [5] | [6] | [7] | [8] | [10] | [11] | [14] | [15]

CCN(CCO)S(=O)(=O)C(F)(F)C(F)(F)C(F)(F)C(F)(F)C(F)(F)C(F)(F)C(F)(F)C(F)(F)F
inactive: [16] | [17] | [3] | [12] | [13] | [4] | [5] | [6] | [7] | [8] | [11] | [15]
active: [9] 110 µM | [10] 15.4 µM | [14] 55.1 µM and 9.9 µM

O=C1c2c(O)ccc(Nc3ccc(CCO)cc3)c2C(=O)c2c([N+](=O)[O-])ccc(O)c21
inactive: [16] | [18] | [17] | [2] | [3] | [12] | [4] | [5] | [6] | [7] | [10] | [11]
active: [13] 30.4 µM | [9] 6.59 µM | [14] 700 nM | [19] 4.7 µM | [15] 23.2 µM

O=S(=O)(O)c1ccc(Cl)cc1
inactive: [1] | [17] | [2] | [3] | [12] | [13] | [4] | [5] | [6] | [7] | [9] | [10] | [11]

Cc1cc(=O)[nH]c(C(C)C)n1
inactive: [1] | [17] | [2] | [3] | [12] | [13] | [4] | [5] | [6] | [7] | [8] | [9] | [10] | [11]

Cc1cccc(C)n1
inactive: [1] | [2] | [3] | [12] | [4] | [5] | [6] | [7] | [8] | [9] | [10] | [11]
